Compound activity as filed in PubChem BioAssay.
BAZ2B block: inhibitors of human BAZ2B bromodomain; Q9UIF8; AlphaScreen BAZ2B-H3K14Ac peptide displacement; Potency, µM (top dose mostly 114 µM), for the others: at the top dose activity change, negative = inhibition, hits mostly inhibitors; 360,000 compounds, 4.4% hits; note: % is set by controls: 0 for no effect and ±100 for the full control effect; nearly all actives have a fitted effect of over 60% in size
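BAZ2B 50 nM plus b-H3(5-23)K14Ac 50 nM, PBS pH 7.4/0.01% Tween-20, 30 min RT; compound added (max 110 uM), 30 min RT; streptavidin donor/Ni-chelate acceptor beads 10 ug/mL final, 20 min dark; AlphaScreen read.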
L3MBTL1 inh: L3MBTL1 (human) inhibition; AID 485360; Potency, µM (titrated, usually from 57.1 µM), inactives show top-dose activity, negative = inhibition, actives largely listed as inhibitors; 230,000 compounds, 0.66% hits; AlphaScreen L3MBTL1–H3K9me1 peptide binding; Q9Y468; note: % is set by controls: 0 for no effect and ±100 for the full control effect; nearly all actives have a fitted effect of over 60% in size
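Displacement of a biotinylated histone H3(1-15) peptide monomethylated at Lys9 (75 nM) from L3MBTL1 (50 nM) was measured by AlphaScreen after a 30 min room-temperature compound incubation; cefsulodin titration served as intraplate control.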
JMJD2A Tudor: blocks the human JMJD2A Tudor domain; 390,000 compounds, 4.4% hits; Potency, µM (top dose mostly 114 µM), inactives show at the top dose activity change, negative = inhibition, actives largely listed as inhibitors; AlphaScreen JMJD2A-Tudor / H3K4me3 peptide binding; O75164; note: % is set by controls: 0 for no effect and ±100 for the full control effect; nearly all actives have a fitted effect of over 50% in size
Target sequence (O75164 whole entry, looked up, the tested form may be a part): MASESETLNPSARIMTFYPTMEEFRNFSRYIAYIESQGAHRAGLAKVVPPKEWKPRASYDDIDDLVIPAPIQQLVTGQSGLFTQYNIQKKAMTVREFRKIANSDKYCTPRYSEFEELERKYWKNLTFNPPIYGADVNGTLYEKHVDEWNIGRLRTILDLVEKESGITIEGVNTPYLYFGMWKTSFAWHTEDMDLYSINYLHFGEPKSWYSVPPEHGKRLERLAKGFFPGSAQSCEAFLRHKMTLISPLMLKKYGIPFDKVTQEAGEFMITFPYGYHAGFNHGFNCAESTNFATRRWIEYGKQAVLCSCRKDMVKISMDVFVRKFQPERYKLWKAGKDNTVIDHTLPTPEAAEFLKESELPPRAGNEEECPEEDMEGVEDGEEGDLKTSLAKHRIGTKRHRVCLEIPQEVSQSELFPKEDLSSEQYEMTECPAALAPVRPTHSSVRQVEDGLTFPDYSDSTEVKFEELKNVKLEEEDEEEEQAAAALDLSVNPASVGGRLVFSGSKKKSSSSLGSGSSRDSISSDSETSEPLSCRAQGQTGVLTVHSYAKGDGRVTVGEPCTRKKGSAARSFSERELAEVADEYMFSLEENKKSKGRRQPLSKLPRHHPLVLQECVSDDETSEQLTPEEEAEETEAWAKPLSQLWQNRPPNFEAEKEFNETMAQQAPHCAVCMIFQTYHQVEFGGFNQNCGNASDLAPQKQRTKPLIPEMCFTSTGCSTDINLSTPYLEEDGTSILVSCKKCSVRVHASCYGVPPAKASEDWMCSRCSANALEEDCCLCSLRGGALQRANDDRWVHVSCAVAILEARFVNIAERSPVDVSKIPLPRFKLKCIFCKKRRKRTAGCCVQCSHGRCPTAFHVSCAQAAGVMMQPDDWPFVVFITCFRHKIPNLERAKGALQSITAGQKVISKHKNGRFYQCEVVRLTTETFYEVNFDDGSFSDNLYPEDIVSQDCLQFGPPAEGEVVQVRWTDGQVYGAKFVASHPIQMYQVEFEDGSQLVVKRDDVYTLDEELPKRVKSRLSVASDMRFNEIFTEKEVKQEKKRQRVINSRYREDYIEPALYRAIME
Sfp inh: Sfp phosphopantetheinyl transferase inhibition | Q9F4F7 | Biochemical Sfp PPTase activity, qHTS | Potency, µM, for inactives: largest response in the series, negative = inhibition, most hits filed as inhibitors | 310,000 compounds, 3.5% hits | AID 1490;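 note: the enzyme is Sfp with the accession as filed and its product quenches rhodamine fluorescence; 0% = enzyme reaction without inhibitor and -100% = no enzyme wells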
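Step 1, compound plus 15 nM Sfp-PPTase, 15 min, room temperature. Step 2, add rhodamine-CoA (5 uM) and BHQ-2-YbbR (12.5 uM). Step 3, read 525/598 nm fluorescence at 0 and 30 min.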
G9a inh: blocks human histone lysine methyltransferase G9a; AID 504332; G9a H3K9 monomethylation, AlphaScreen, 2 h; 350,000 compounds, 8.8% hits; Q96KQ7; Potency, µM (doses to about 102 µM), for inactives: at the top dose activity, negative = inhibition, most hits filed as inhibitors; note: % is set by controls: 0 for no effect and ±100 for the full control effect; nearly all actives have a fitted effect of over 75% in size
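Step 1: enzyme (final 20 nM) with compound, 15 min RT. Step 2: substrate peptide 500 nM and SAM 20 uM, 2 h RT. Step 3: anti-H3K9me1 antibody and AlphaScreen beads, 10 min, then plate read.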
HP1b chromo inh: HP1-beta chromodomain-methylated histone interaction inhibition; P83916; AlphaScreen HP1-beta / biotin-H3K9me3 peptide binding; Potency, µM (doses to about 114 µM), inactives show at the highest dose activity change, negative = inhibition, hits mostly inhibitors; 390,000 compounds, 0.56% hits; AID 540317; note: nearly all actives have a fitted effect of over 70% in size
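HP1-beta protein (50 nM final) preincubated 30 min at room temperature with biotinylated H3(1-18)K9me3 peptide (50 nM) in PBS pH 7.4, 0.01% Tween-20, then compound added for 30 min. AlphaScreen streptavidin donor/nickel chelate acceptor beads (10 ug/mL final), 30 min dark, luminescence read.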
Numbers without * were called inactive; ? = inconclusive; / = not tested or not shown; [ ] = remark or other dose. Only some compounds are listed: those with a hit (about 12% of all), similar ones and a draw of the others. Calls come from the whole dose curve; as a rule, active = well fitted curve in the direction sought with a large enough effect; inconclusive = small, poorly fitted or top-dose-only effect, or another doubt; inactive = no such curve, though single readings can be large; an effect the other way counts as inactive or inconclusive. Potency is the fitted concentration of half-maximal effect.

SMILES	BAZ2B block	L3MBTL1 inh	JMJD2A Tudor	Sfp inh	G9a inh	HP1b chromo inh
COc1ccc(CNC(=O)CCCN2C(=O)c3cccnc3Oc3ccc(Cl)cc32)cc1	1%	/	-3%	/	2%[59 µM]	31%
Cc1ccc(/C=N/NC(=O)CNC(=O)c2ccc(S(=O)(=O)N3CCCC3)cc2)o1	-14%	0%	-10%	2%	45µM*	37%
N#C/C(=C\c1c[nH]c2ccccc12)C(=O)c1ccc(O)c(O)c1	/	/	/	/	18µM*	/
CCN(CC)c1ccc(/C=C2\C(=O)N(c3nnc(C)c(=O)[nH]3)N=C2C)cc1	8.9µM*	?	20µM*	10µM*	50µM*	-2%
Cc1ccc(NC(=O)CS(=O)c2ccccc2N)c(C)c1 (stereo not given)	-17%	/	-10%	8%	40µM*	5%
COc1ccc(N(C)C(=O)c2nn(-c3ccc(C)cc3)c(=O)n(C)c2=O)c(OC)c1	-8%	/	-10%	/	-11%[59 µM]	20%[57 µM]
CC(=O)N1CCN(C(=O)CC2OC(=O)c3ccccc32)CC1 (stereo not given)	?	-7%	-26%	-23%	40µM*	-13%
CCN(CCCNC(=O)CSc1cc(=O)n(CC)c2ccccc12)c1cccc(C)c1	22µM*	/	32µM*	/	?	?
CCn1c(C(C)NC(=O)c2ccc(Cl)cc2)n[nH]c1=S (stereo not given)	-18%	/	10µM*	?	?	-9%
CC1=C(C(=O)OCc2ccccc2)C(c2ccc(Cl)cc2)NC(=O)N1CCCC(=O)O (stereo not given)	3%	16%	-13%	11%	-6%	32%
CSc1cccc(N2CC(C(=O)Nc3ccccc3N3CCCC3)CC2=O)c1 (stereo not given)	?	-6%	?	/	?	-7%
O=C(O)c1ccccc1-c1ccccc1C(=O)NNc1ccc([N+](=O)[O-])cc1	?	/	-4%	2%	/	37%
Cn1nc(C(C)(C)C)c([N+](=O)[O-])c1C(=O)NCCO	10%	3%	50µM*	-11%	0%	8%
O=S(=O)(c1ccc(Br)cc1)N1CCn2cccc2C1c1ccc(Br)cc1 (stereo not given)	-11%	/	-17%	/	-19%[59 µM]	9%
COc1ccc(-c2c(-c3cc(OC)cc(OC)c3)sc3ccc(OC)cc23)cc1	/	1%	-2%	/	/	51%
COc1ccccc1Nc1ccc(Nc2ccccc2OC)nn1	-34%	-6%	?	11%	50µM*	-17%
O=C(C1CCCO1)N1CCN(C(c2ccccc2)c2ccccc2)CC1 (stereo not given)	3%	-7%[11.4 µM]	-4%	-6%	8.9µM*	22%
CCOC(=O)C(C(=O)OCC)C(C(=O)OCC)N1CCOCC1 (stereo not given)	2%	/	?	22µM*	1.6µM*	?
CC(=O)C1=C(O)C(=O)N(c2ccc(Br)cc2)C1c1ccc(Br)cc1 (stereo not given)	?	-13%	-11%	-7%	50µM*	13%
Cc1ccccc1NC(=O)CSc1nn2c(=O)c(C)nnc2s1	?	13%	89µM*	-22%	23%	24%
CNC(=O)c1ccsc1NC(=O)c1coc2ccccc2c1=O	-24%	-3%	-11%	10%	50µM*	60%
O=C(CCn1c(=O)c2cccn2c2cccnc21)NCc1ccccc1Br	-2%	/	7%	/	-3%[59 µM]	38%
OCCN(CCO)c1ccc(C(c2ccc(Cl)cc2)c2ccc(N(CCO)CCO)cc2Cl)c(Cl)c1	?	-27%	?	19%	?	-8%
COc1ccc(Nc2nc3cc(Cl)c(Cl)cc3n3cnnc23)cc1Cl	-7%	/	-15%	/	-10%[59 µM]	11%
O=C(c1cc2ccccc2o1)N1CCN(S(=O)(=O)c2cccs2)CC1	13%	/	0%	-1%	16µM*	26%
SMILES	BAZ2B block	L3MBTL1 inh	JMJD2A Tudor	Sfp inh	G9a inh	HP1b chromo inh
O=C(NCCOCCn1c(=O)oc2ccccc21)Nc1ccc(Cl)cc1	1%	/	-17%	/	0%[59 µM]	19%
CCCCNC(=S)NNC(=O)c1cc(-c2cccnc2)nc2ccccc12	-14%	/	-19%	10%	79µM*	20%
Cc1ccc2[nH]c(=O)c(CN(Cc3ccccc3)Cc3nnnn3Cc3ccccc3)cc2c1	/	/	-22%[57.1 µM]	/	/	14%[57 µM]
CC(NC(=O)CCNC(=O)c1ccccc1Cl)c1ccc(-n2ccnc2)cc1 (stereo not given)	-18%	/	6%	13%	-41%	37%
CCCCn1c(-c2ccc(S(=O)(=O)N3CCOCC3)cc2)csc1=Nc1ccccc1	?	/	?	/	5.6µM*	?
COc1ccc(CN2CCNC(=O)C2CC(=O)N(C)CC2CCOCC2)cc1OC (stereo not given)	-16%	/	-4%	3%	79µM*	32%
COc1cc(C(C(=O)NC2CCCC2)N(Cc2ccco2)C(=O)c2snc(C(N)=O)c2N)cc(OC)c1OC (stereo not given)	2%	/	-9%	0%	-7%	11%
CC(=O)c1cc(C#N)c(NCCCN(C)C)nc1C	8%	-25%	-5%	-1%	3%	-6%
Cc1nc(Nc2ccc(C(=O)O)cc2)nc(Nc2ccc(C(=O)O)cc2)c1[N+](=O)[O-]	-39%	-21%	-27%	14%	45µM*	45%
CC(C)c1ccc(CN(C)CC(O)c2ccccc2)cc1 (stereo not given)	89µM*	/	-17%	-3%	?	15%
CN1CC(=O)NC1=NC(=O)c1ccc(Cl)c(S(=O)(=O)N2CCCCCC2)c1	6%	3%	-35%	-9%	-21%[59 µM]	35%
O=c1[nH]cnc(CN2CCCCC2)c1O	/	/	50µM*	/	/	23%
CN(c1ccccc1C(=O)NCc1ccco1)S(C)(=O)=O	?	-9%[11.4 µM]	-24%[57.1 µM]	?	-24%[12.7 µM]	28%
COc1ccccc1/C=C1\N=C(C(C)(C)C)OC1=O	40%	/	50µM*	-12%	84%	?
Cc1ccc2[nH]c(C)c(/C=N/Nc3nc4ccccc4s3)c2c1	?	-15%	45µM*	13%	?	-25%
